The campaign covered roughly 5,500 compounds. About 2,000 (36%) were called active. Inconclusive results (about 18%) are left out. No stated cut-off is given here; in the data, active means normalized growth mostly below about 0.91 (no sharp cut-off); inconclusive means no clear call, values can overlap the other calls; inactive means mostly above about 0.92. The list shows a part of the results.
Assay: chemical genetic growth profiling, strain panel (AID 1159580);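 further: tested at 20 µM; growth read once vehicle control cultures reached saturation at 30 °C; 1 = growth at the plate median or of vehicle wells; lower values mean less growth of the strain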
Conditions: growth OD

Measured: normalized growth

CN[C@H](CC(=O)O)C(=O)O
inactive: S. cerevisiae deletion strains, locus YJR066W, strain TOR1, active compounds read low 0.949 | S. cerevisiae deletion strains, locus YJR075W, strain HOC1, active compounds read low 0.988 | S. cerevisiae deletion strains, locus YKL009W, strain mrt4, active compounds read low 0.938 | S. cerevisiae deletion strains, locus YKL068W, active compounds read low 1.01 | S. cerevisiae deletion strains, locus YKL085W, strain MDH1 (second series), active compounds read low 1.01 | S. cerevisiae deletion strains, locus YKL085W, strain MDH1, active compounds read low 1.01 | S. cerevisiae deletion strains, locus YKL160W, strain elf1, active compounds read low 1.02 | S. cerevisiae deletion strains, locus YKL190W, strain CNB1, active compounds read low 0.999 | S. cerevisiae deletion strains, locus YKR001C, strain vps1, active compounds read low 0.989 | S. cerevisiae deletion strains, locus YKR026C, strain gcn3, active compounds read low 1.02 | S. cerevisiae deletion strains, locus YKR091W, strain srl3, active compounds read low 1.02 | S. cerevisiae deletion strains, locus YLL001W, strain dnm1, active compounds read low 1.03 | S. cerevisiae deletion strains, locus YLL026W, active compounds read low 1.03 | S. cerevisiae deletion strains, locus YLL041C, strain sdh2, active compounds read low 1.01 | S. cerevisiae deletion strains, locus YLR027C, strain aat2, active compounds read low 1.03 | S. cerevisiae deletion strains, locus YLR039C, strain RIC1, active compounds read low 0.962 | S. cerevisiae deletion strains, locus YLR058C, strain SHM2, active compounds read low 0.989 | S. cerevisiae deletion strains, locus YLR102C, strain apc9, active compounds read low 0.989 | S. cerevisiae deletion strains, locus YLR113W, strain HOG1, active compounds read low 1.07 | S. cerevisiae deletion strains, locus YLR221C, strain rsa3, active compounds read low 1 | S. cerevisiae deletion strains, locus YLR258W, strain gsy2, active compounds read low 1.02 | S. cerevisiae deletion strains, locus YLR262C, strain YPT6 (second series), active compounds read low 1.01 | S. cerevisiae deletion strains, locus YLR262C, strain YPT6, active compounds read low 0.936 | S. cerevisiae deletion strains, locus YLR268W, strain sec22, active compounds read low 0.991 | S. cerevisiae deletion strains, locus YLR320W, strain mms22, active compounds read low 0.992 | S. cerevisiae deletion strains, locus YLR330W, strain CHS5, active compounds read low 0.991 | S. cerevisiae deletion strains, locus YLR342W, strain FKS1 (second series), active compounds read low 0.983 | S. cerevisiae deletion strains, locus YLR342W, strain FKS1, active compounds read low 1.02 | S. cerevisiae deletion strains, locus YLR357W, strain rsc2, active compounds read low 0.995 | S. cerevisiae deletion strains, locus YLR370C, strain arc18, active compounds read low 1.02 | S. cerevisiae deletion strains, locus YLR371W, strain rom2, active compounds read low 0.997 | S. cerevisiae deletion strains, locus YLR384C, strain iki3, active compounds read low 1.03 | S. cerevisiae deletion strains, locus YLR418C, strain cdc73, active compounds read low 0.947 | S. cerevisiae deletion strains, locus YML016C, strain PPZ1, active compounds read low 0.989 | S. cerevisiae deletion strains, locus YML032C, strain rad52, active compounds read low 0.964 | S. cerevisiae deletion strains, locus YML120C, strain ndi1, active compounds read low 1.03 | S. cerevisiae deletion strains, locus YML124C, strain tub3, active compounds read low 0.99 | S. cerevisiae deletion strains, locus YMR058W, strain fet3, active compounds read low 1.01 | S. cerevisiae deletion strains, locus YMR078C, strain ctf18, active compounds read low 0.98 | S. cerevisiae deletion strains, locus YMR125W, strain sto1, active compounds read low 1.08 | S. cerevisiae deletion strains, locus YMR129W, active compounds read low 1.01 | S. cerevisiae deletion strains, locus YMR205C, strain PFK2, active compounds read low 1.03 | S. cerevisiae deletion strains, locus YMR223W, strain ubp8, active compounds read low 0.937 | S. cerevisiae deletion strains, locus YMR231W, strain pep5, active compounds read low 0.998 | S. cerevisiae deletion strains, locus YMR307W, strain GAS1, active compounds read low 0.89 | S. cerevisiae deletion strains, locus YNL067W, strain RPL9B, active compounds read low 1.02 | S. cerevisiae deletion strains, locus YNL071W, strain lat1, active compounds read low 1.02 | S. cerevisiae deletion strains, locus YNL153C, strain GIM3, active compounds read low 1.03 | S. cerevisiae deletion strains, locus YNL183C, strain NPR1, active compounds read low 0.992 | S. cerevisiae deletion strains, locus YNL209W, strain ssb2, active compounds read low 1.01 | S. cerevisiae deletion strains, locus YNL233W, strain BNI4, active compounds read low 1.01 | S. cerevisiae deletion strains, locus YNL248C, strain rpa49, active compounds read low 0.98 | S. cerevisiae deletion strains, locus YNL250W, strain rad50, active compounds read low 0.941 | S. cerevisiae deletion strains, locus YNL271C, strain bni1, active compounds read low 0.977 | S. cerevisiae deletion strains, locus YNL298W, strain CLA4, active compounds read low 0.972 | S. cerevisiae deletion strains, locus YNL307C, strain MCK1, active compounds read low 0.976 | S. cerevisiae deletion strains, locus YNL322C, strain KRE1 (second series), active compounds read low 1.03 | S. cerevisiae deletion strains, locus YNR049C, strain mso1, active compounds read low 1.02 | S. cerevisiae deletion strains, locus YNR052C, strain pop2, active compounds read low 0.978 | S. cerevisiae deletion strains, locus YOL006C, strain TOP1, active compounds read low 1.06 | S. cerevisiae deletion strains, locus YOL012C, strain htz1 0.629 | S. cerevisiae deletion strains, locus YOL147C, strain pex11, active compounds read low 0.984 | S. cerevisiae deletion strains, locus YOR001W, strain rrp6, active compounds read low 1.02 | S. cerevisiae deletion strains, locus YOR061W, strain CKA2, active compounds read low 0.994 | S. cerevisiae deletion strains, locus YOR069W, strain VPS5, active compounds read low 0.991 | S. cerevisiae deletion strains, locus YOR070C, strain gyp1, active compounds read low 1.01 | S. cerevisiae deletion strains, locus YOR080W, strain dia2, active compounds read low 1.03 | S. cerevisiae deletion strains, locus YOR083W, strain WHI5, active compounds read low 1.02 | S. cerevisiae deletion strains, locus YOR106W, strain vam3, active compounds read low 1.01 | S. cerevisiae deletion strains, locus YOR136W, strain idh2, active compounds read low 0.991 | S. cerevisiae deletion strains, locus YOR144C, strain elg1, active compounds read low 0.99 | S. cerevisiae deletion strains, locus YOR184W, strain ser1, active compounds read low 0.936 | S. cerevisiae deletion strains, locus YOR231W, strain MKK1, active compounds read low 1.1 | S. cerevisiae deletion strains, locus YOR265W, strain rbl2, active compounds read low 1.03 | S. cerevisiae deletion strains, locus YOR270C, strain vph1, active compounds read low 1 | S. cerevisiae deletion strains, locus YOR290C, strain snf2, active compounds read low 1.01 | S. cerevisiae deletion strains, locus YOR316C, strain cot1, active compounds read low 0.991 | S. cerevisiae deletion strains, locus YPL051W, strain arl3, active compounds read low 1.02 | S. cerevisiae deletion strains, locus YPL078C, strain atp4, active compounds read low 0.989 | S. cerevisiae deletion strains, locus YPL106C, strain sse1, active compounds read low 1.04 | S. cerevisiae deletion strains, locus YPL240C, strain hsp82, active compounds read low 1.04 | S. cerevisiae deletion strains, locus YPL256C, strain CLN2, active compounds read low 1.06 | S. cerevisiae deletion strains, locus YPR119W, strain clb2, active compounds read low 0.987 | S. cerevisiae deletion strains, locus YPR141C, strain kar3, active compounds read low 0.985 | S. cerevisiae deletion strains, locus YPR163C, strain tif3, active compounds read low 0.995 | S. cerevisiae deletion strains, locus YPR167C, strain met16, active compounds read low 0.981 | S. cerevisiae deletion strains, strain wtn01, active compounds read low 0.963 | S. cerevisiae strains, strain wild type, active compounds read low 0.995

Reference: PubChem BioAssay AID1159580 (chemical genetic matrix, 2015)
